Results from article PMC4336329 (PLoS ONE, 2015).
About 14,000 (4.5%) of roughly 310,000 compounds showed an effect of 50% or more. Effects have a minus sign here. Many of the other results were omitted from the sample, so strong results are more common in it than they were.

biological target: human ether-à-go-go-related gene (hERG) potassium channel (human, UniProt Q12809); assay: primary screen, population patch clamp on CHO cells stably expressing hERG; higher = less effect of the substance
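Also: peak tail current of the secondary pulse compared with the same well before compound.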

Sequence of human ether-à-go-go-related gene (hERG) potassium channel (Q12809 whole entry, looked up): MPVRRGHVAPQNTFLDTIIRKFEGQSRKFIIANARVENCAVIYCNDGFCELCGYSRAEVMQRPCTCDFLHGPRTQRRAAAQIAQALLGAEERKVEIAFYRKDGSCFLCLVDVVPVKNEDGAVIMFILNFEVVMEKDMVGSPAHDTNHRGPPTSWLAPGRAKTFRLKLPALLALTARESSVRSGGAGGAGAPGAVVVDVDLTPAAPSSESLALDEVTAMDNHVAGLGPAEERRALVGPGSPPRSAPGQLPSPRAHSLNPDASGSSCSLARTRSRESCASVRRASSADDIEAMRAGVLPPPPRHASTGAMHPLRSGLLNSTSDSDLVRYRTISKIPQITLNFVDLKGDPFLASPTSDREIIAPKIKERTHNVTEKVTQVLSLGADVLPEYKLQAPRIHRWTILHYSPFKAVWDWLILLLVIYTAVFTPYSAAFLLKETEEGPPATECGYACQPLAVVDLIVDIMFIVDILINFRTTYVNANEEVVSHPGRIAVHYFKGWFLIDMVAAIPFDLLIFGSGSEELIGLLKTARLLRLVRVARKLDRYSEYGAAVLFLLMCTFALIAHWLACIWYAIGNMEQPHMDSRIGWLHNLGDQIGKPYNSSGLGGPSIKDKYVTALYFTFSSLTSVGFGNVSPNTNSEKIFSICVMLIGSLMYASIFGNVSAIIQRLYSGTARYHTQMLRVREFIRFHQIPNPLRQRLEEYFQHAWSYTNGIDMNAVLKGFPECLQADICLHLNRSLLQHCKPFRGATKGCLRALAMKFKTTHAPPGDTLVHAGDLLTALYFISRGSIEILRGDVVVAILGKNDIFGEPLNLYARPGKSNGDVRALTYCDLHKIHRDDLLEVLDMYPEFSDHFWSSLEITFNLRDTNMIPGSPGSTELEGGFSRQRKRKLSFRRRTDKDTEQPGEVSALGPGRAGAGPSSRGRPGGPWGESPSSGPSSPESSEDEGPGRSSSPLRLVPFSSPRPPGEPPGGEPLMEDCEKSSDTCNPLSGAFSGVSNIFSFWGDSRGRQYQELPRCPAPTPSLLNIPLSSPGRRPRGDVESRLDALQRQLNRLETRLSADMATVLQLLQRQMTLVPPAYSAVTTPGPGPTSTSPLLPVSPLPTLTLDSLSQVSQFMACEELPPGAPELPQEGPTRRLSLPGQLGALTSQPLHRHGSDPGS

Point of comparison: `CC(=O)N1CCN(c2ccccc2NC(=O)c2ccc3ccccc3c2)CC1`, “hERG current change (%, negative = inhibition) at 10uM” value -61.9%. Against it:
- CN(C(=O)Cc1c(C(=O)O)n(C)c2ccccc12)c1ccc(F)cc1 — higher, 19.8%
- COc1ccc(-n2c(COc3ccc(C)cc3)nnc2SCc2ccc(C#N)cc2)cc1 — higher, -29.6%
- CCn1c(COc2ccc(Cl)cc2)nnc1SCc1nc2ccccc2[nH]1 — higher, -17.7%
- CCSc1nnc(COc2ccccc2)n1CC — higher, 6.43%
- COc1ccc(-n2c(COc3ccccc3)nnc2SCc2ccc(C#N)cc2)cc1 — higher, -39.4%
- N#CCSc1nnc(COc2ccccc2)n1-c1ccccc1 — higher, -10.7%
- COc1ccc(-n2c(COc3ccc(Cl)cc3)nnc2SCc2ccc(C#N)cc2)cc1 — higher, 0.977%
- CCn1c(COc2ccc(C)cc2)nnc1SCc1ccc(C#N)cc1 — higher, -59.6%
- Cc1ccc(OCc2nnc(SCc3ccc(C#N)cc3)n2-c2ccc(C)cc2)cc1 — higher, -29.6%
- CCn1c(COc2ccccc2)nnc1SCc1ccc(C#N)cc1 — higher, -54.1%
- CCn1c(COc2ccccc2)nnc1SCC(=O)C(C)(C)C — higher, -14.2%
- N#Cc1ccc(CSc2nnc(COc3ccccc3)n2-c2ccccc2)cc1 — higher, -52.3%
- CCn1c(COc2ccc(Cl)cc2)nnc1SCc1ccc(C#N)cc1 — lower, -70.5%
- COc1ccc(/C=N/NC(=O)CCN2CCCCC2c2cccnc2)cc1Cn1cc([N+](=O)[O-])cn1 (stereo not shown) — higher, -30.7%
- CCCCOCCCNC(=O)Cc1cccs1 — higher, 1.1%
- O=C(CN1C(=O)c2ccccc2C1=O)NN1C(=O)c2ccccc2C1=O — higher, 1.18%
- Cc1c(C(=O)Oc2cccc3cccnc23)oc2ccccc12 — higher, -4.01%
- Cc1cnc(C(=O)OCC(=O)NC2CCCC(C)C2C)cn1 (stereo not shown) — higher, 6.02%
- CN1CCN(c2ccccc2NC(=O)c2cc(Br)ccc2Cl)CC1 — lower, -76.4%
- CS(=O)(=O)N1CCN(c2ccccc2NC(=O)c2cc(Br)ccc2Cl)CC1 — higher, -30.3%
- O=C(Nc1ccccc1N1CCCC1)c1ccc2ccccc2c1 — higher, 8.73%
- CS(=O)(=O)N1CCN(c2ccccc2NC(=O)c2ccc3ccccc3c2)CC1 — higher, -8.76%
- CC(=O)N1CCN(c2ccccc2NC(=O)c2cccc3c(Cl)cccc23)CC1 — higher, -19.2%
- CC(=O)N1CCN(c2ccccc2NC(=O)c2cc(Br)ccc2Cl)CC1 — lower, -66.6%
- COc1c(Cl)cc(Cl)cc1C(=O)Nc1ccccc1N1CCN(C(C)=O)CC1 — higher, 3.01%
- O=C(Nc1ccccc1N1CCCC1)c1cc(Cl)ccc1Cl — higher, -2.72%
- CC(C)C(NC(=O)COc1ccc2ccccc2c1)C(=O)N/N=C/C=C/c1ccccc1 (stereo not shown) — higher, 14.8%
- COc1cc(C2/C(=C(\O)c3ccc4c(c3)CC(C)O4)C(=O)C(=O)N2c2nnc(C)s2)cc(OC)c1OC (stereo not shown) — higher, 9.14%
- Cc1c(Cc2ccccc2)c(=O)oc2cc(OCC(=O)N3CCC(C(=O)O)CC3)ccc12 — higher, 6.24%
- Cc1noc(C)c1COc1ccc(C(=O)OCC(=O)N2CC3(C)CC2CC(C)(C)C3)cc1 (stereo not shown) — higher, -6.44%
- COC(=O)c1ccc(Oc2c(Cl)cccc2[N+](=O)[O-])cc1 — higher, 3.65%
- COc1ccc(OC(C)C(=O)NCC2CCCO2)cc1 (stereo not shown) — higher, 18.5%
- COC(=O)c1sc(N)c(C(=O)OC)c1COC(=O)c1c(C)noc1C — higher, -3.57%
- Cc1noc(C)c1CSc1nnc(C)c(=O)[nH]1 — higher, 7.14%
- CCOC(=O)c1[nH]c(C)c(C(=O)OCC(=O)N(C)C2CCS(=O)(=O)C2)c1C (stereo not shown) — higher, 29%
- OCCC1CN(Cc2ccc3cc(Cl)ccc3n2)CCN1Cc1ccsc1 (stereo not shown) — lower, -65%
- Cc1cccc(CN2CCN(Cc3ccc4nonc4c3)CC2CCO)n1 (stereo not shown) — higher, -35.6%
- CCOc1ccc2nc(CN3CCN(Cc4ccsc4)C(CCO)C3)ccc2c1 (stereo not shown) — higher, -47%
- OCCC1CN(Cc2ccc3nonc3c2)CCN1Cc1ccsc1 (stereo not shown) — lower, -66.1%
- OCCC1CN(Cc2cccc3nonc23)CCN1Cc1ccsc1 (stereo not shown) — higher, -52.6%
- CC(C)N1CCC(N2CCN(Cc3cccc4nonc34)CC2CCO)CC1 (stereo not shown) — higher, 3.08%
- OCCC1CN(Cc2cccc3nonc23)CCN1C1CCCCC1 (stereo not shown) — higher, -5.74%
